Paper PMC5540273 (PLoS ONE, 2017)

These compounds were tested on T1, NIK. Conditions: concentration: 1 μM,replicates: in singlicate; n = 1.
T1 construct: gene MAP3K14
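Also: KINOMEscan kinase panel screen.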

| Compound | %Inh [%] |
| --- | --- |
| O=C(NCCNc1ccnc(NCc2ccc(F)cc2)n1)c1cc2ccccc2s1 [GSK1379944] | 0 |
| Cl.Cl.NC[C@H](CC1CCCCC1)NC(=O)c1cc(Br)c(-c2ccnc3[nH]ccc23)s1 [GSK1581427] | 38 |
| Cc1ccc2c(-c3ccncc3)c(-c3ccc(F)cc3)nn2c1.Cl [GW461484] | 4 |
| CC(C)N1C(=O)Cc2cc(Nc3ncc(C(F)(F)F)c(NCc4cccc(S(C)(=O)=O)c4)n3)ccc21 | 0 |
| CN(C)CC(O)COc1ccc(Nc2nccc(-c3cnn4nc(N5CCOCC5)ccc34)n2)cc1 (stereo not drawn) [GW767488] | 0 |
| COc1ccc(C[C@@H](CN)NC(=O)c2cc(Br)c(-c3ccnc4[nH]ccc34)s2)cc1.Cl.Cl [GSK1389063] | 37 |
| C[C@@H](Oc1cc(-c2cnn(C3CCNCC3)c2)cnc1N)c1c(Cl)ccc(F)c1Cl | 0 |
| CCN(CC)CCCCNc1ncc2cc(-c3c(Cl)cccc3Cl)c(NC(=O)NC(C)(C)C)nc2n1 | 0 |
| C[C@H]1Oc2cc(cnc2N)-c2c(nn(C)c2C#N)CN(C)C(=O)c2ccc(F)cc21 | 3 |
| CCN(CC)CCOc1ccc(Nc2ncc3cc(-c4c(Cl)cccc4Cl)c(=O)n(C)c3n2)cc1 [SB-601273] | 31 |
| Cl.Cl.NC[C@H](Cc1ccc(C(F)(F)F)cc1)NC(=O)c1cc(Br)c(-c2ccnc3[nH]ccc23)s1 [GSK1487252] | 0 |
| C[C@@H]1CCN(C(=O)CC#N)C[C@@H]1N(C)c1ncnc2[nH]ccc12 | 0 |
| Cc1n[nH]c2ccc(-c3cc(OC[C@@H](N)Cc4ccccc4)cnc3-c3ccoc3)cc12.O=C(O)C(F)(F)F.O=C(O)C(F)(F)F [GSK507358] | 87 |
| CN(C)CCOc1ccc(-c2cc(-c3c[nH]nc3-c3ccccn3)ccn2)cc1 [GW835314] | 44 |
| CCn1c(-c2nonc2N)nc2c(C#CC(C)(C)O)nc(OCCN)cc21.Cl.Cl [GSK902056] | 63 |
| Nc1nc(Nc2ccccc2)cc(-c2ccc3c(N)n[nH]c3c2)n1 [GSK2225749] | 20 |
| Cc1ccc(-n2nc(C(C)(C)C)cc2NC(=O)Nc2ccc(OCCN3CCOCC3)c3ccccc23)cc1 [GW839464] | 0 |
| Cc1cc(C(=O)Nc2ccc(Oc3ccc4nc(NC(=O)C5CC5)cn4n3)cc2)nn1-c1ccccc1 | 0 |
| O=C(NCCCN1CCOC1=O)c1cnc(NCc2cc(Cl)ccc2Cl)nc1NC1CCCC1 | 16 |
| CC(C)Nc1cc(-c2ccc3c(N)n[nH]c3c2)nc(N)n1 [GSK2221681] | 0 |
| CNC(=O)c1ccccc1Sc1ccc2c(/C=C/c3ccccn3)n[nH]c2c1 | 0 |
| NC(=O)c1cc(-c2ccccc2)cc2c(C3CCNCC3)c[nH]c12 [GSK301362] | 0 |
| Cl.Cl.Nc1nc(-c2ccc3c(N)n[nH]c3c2)cc(N2CCCC(NC(=O)c3ccccc3)C2)n1 (stereo not drawn) [GSK2286775] | 0 |
| Cl.Oc1cc(-c2nc(-c3ccccc3)[nH]c2-c2ccncc2)ccc1Cl [SB-386023] | 1 |
| Cc1cc2cn[nH]c2cc1-c1cccc2c(N)c(C(N)=O)nnc12 | 40 |
| Cc1occc1-c1nc(N)c(OC[C@@H](N)Cc2c[nH]c3ccccc23)cc1-c1cc2c(C)n[nH]c2cn1 [GSK1660450] | 78 |
| C=CC(=O)Nc1cc2c(Nc3ccc(F)c(Cl)c3)ncnc2cc1OCCCN1CCOCC1 [GW781483] | 6 |
